Experiment [1] in a line: E. coli DRC41 culture turbidity changes, primary screen, E. coli filamentation inducer project, strain DRC41, OD650, 48 h (AID 1152).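 Further: E. coli MC1000 strain DRC41 lacking acrAB efflux pump and sulA.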 As to conditions: E. coli DRC41 (acrAB sulA), higher = more signal, called active from +8 up or from −8 down.
Experiment [2] is described as follows: small-molecule binders of probe aLefty1, primary screen, biochemical, small-molecule microarray, 635/667 nm fluorescence (AID 1153).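 Further: score merges spot fluorescence with signal-to-noise ratio from the scanned slide images.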 As to conditions: higher = more signal.
The nature of experiment [3]: PSAC antagonists in infected red cells, primary screen, cell-based, P. falciparum Indochina, OD700, 1 h (AID 1154). Conditions: P. falciparum Indochina infected RBC osmotic lysis, higher = more signal, called active from +8 up or from −8 down.
Experiment [4] can be described thus: PSAC antagonists in infected red cells, primary screen, cell-based, P. falciparum Indochina, OD700, 2 h (AID 1155).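 Further: lysis reports solute entry through the parasite surface anion channel PSAC; channel blockers reduce lysis of infected cells.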 As to conditions: P. falciparum Indochina infected erythrocytes, osmotic lysis OD700; higher = more signal, called active from +8 up or from −8 down.
A short description of experiment [5]: osmotic lysis modulators in infected erythrocytes, primary screen, PSAC antagonist project, cell-based, P. falciparum Indochina, OD700, 3 h (AID 1156). Conditions: higher = more signal, called active from +8 up or from −8 down.
Experiment [6] is described as follows: PSAC antagonists in infected red cells, primary screen, cell-based, P. falciparum Indochina, OD700, 18 h (AID 1157). Conditions: P. falciparum Indochina infected erythrocytes, osmotic lysis OD700, 18 h; higher = more signal, called active from +8 up or from −8 down.
Experiment [7] in a line: modulators of S6 phosphorylation in cells, primary screen, cell-based, A549, cytoblot, luminescence, serum-stimulated (AID 1158).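 Further: serum-stimulated A549 lung adenocarcinoma cells; signal is phosphorylated S6 detected by cytoblot immunostaining with HRP secondary.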 Conditions: A549 phospho-S6 cytoblot, 5 h, higher = more signal.
Experiment [8] addresses NADPH oxidase 2 (Homo sapiens) (UniProt P04839). In words: NOX2-dependent H2O2 signal modulators, primary screen, NOX inhibitor project, cell-based, HEK293-NOX2, PMA-stimulated, Amplex Red fluorescence (AID 1159). Further: test concentration not given here. Conditions: 45 min, higher = more signal, called active from +8 up or from −8 down.
Experiment [9] addresses NADPH oxidase 4 (Homo sapiens) (UniProt Q9NPH5). Put plainly: NOX4-dependent H2O2 signal modulators, primary screen, NOX inhibitor project, cell-based, HEK293-NOX4, tetracycline-induced, Amplex Red fluorescence (AID 1160). As to conditions: 45 min, higher = more signal, called active from +8 up or from −8 down.
Experiment [10] concerns the target NADPH oxidase 5 (Homo sapiens) (UniProt Q96PH1). Put plainly: NOX5-dependent H2O2 signal modulators, primary screen, NOX inhibitor project, cell-based, HEK293-NOX5, Amplex Red fluorescence (AID 1161). As to conditions: HEK293-NOX5, ionomycin, 45 min, higher = more signal.
The nature of experiment [11]: A549 cell viability effects, profiling panel, calcein-AM fluorescence, 48 h, basal (AID 1162). Further: test concentration not given here. Conditions: higher = more signal.
Experiment [12] can be described thus: adipocyte viability effects, profiling panel, cell-based, 3T3-L1 adipocytes, calcein-AM fluorescence, 48 h, basal (AID 1163). Further: test concentration not given here. As to conditions: 3T3-L1 adipocytes viability, higher = more signal.
Experiment [13] can be described thus: HepG2 cell viability effects, profiling panel, calcein-AM fluorescence, 48 h, basal (AID 1164). Further: test concentration not given here. As to conditions: higher = more signal.
The nature of experiment [14]: MM1S cell viability effects, profiling panel, calcein-AM fluorescence, 48 h, basal (AID 1165).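 Further: viability of MM1S multiple myeloma cells under basal unstimulated conditions; test concentration not given here.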 Conditions: higher = more signal.
Experiment [15] can be described thus: basal RPMI8226 viability, no added stimulus, profiling panel, cell-based, calcein-AM fluorescence, 48 h, PK04 Diversity Set (AID 1166).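 Further: cells grown under basal conditions without added stimulus; test concentration not given here.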 Conditions: RPMI8226 myeloma viability, higher = more signal.
Experiment [16] can be described thus: basal HepG2 mitochondrial membrane potential changes, profiling panel, cell-based, JC-1 fluorescence, 24 h, 100 nL compound (AID 1167). Further: test concentration not given here. Conditions: higher = more signal.
Experiment [17] in a line: basal 3T3-L1 adipocyte mitochondrial potential changes, profiling panel, cell-based, JC-1 fluorescence, 3T3-L1 adipocytes, 24 h, 100 nL compound (AID 1168). Further: test concentration not given here. Conditions: JC-1 mitochondrial fluorescence, higher = more signal, called active from +8 up or from −8 down.
Experiment [18] in a line: basal RPMI8226 mitochondrial membrane potential changes, profiling panel, cell-based, JC-1 fluorescence, 24 h, 100 nL compound (AID 1169). Further: test concentration not given here. Conditions: RPMI8226 myeloma, JC-1 mitochondrial potential fluorescence, higher = more signal.
The nature of experiment [19]: basal MM1S mitochondrial membrane potential changes, profiling panel, cell-based, JC-1 fluorescence, 24 h, 100 nL compound (AID 1170). Further: test concentration not given here. As to conditions: higher = more signal.
Experiment [20] is described as follows: A549 lung cancer cell viability effects, profiling panel, resazurin fluorescence, 24 h, PK04 Diversity Set (AID 1171). Further: test concentration not given here. As to conditions: higher = more signal, called active from +8 up or from −8 down.

Activity calls are given as the source filed them.

NADPH oxidase 5 (Homo sapiens), sequence (Q96PH1 whole entry, looked up): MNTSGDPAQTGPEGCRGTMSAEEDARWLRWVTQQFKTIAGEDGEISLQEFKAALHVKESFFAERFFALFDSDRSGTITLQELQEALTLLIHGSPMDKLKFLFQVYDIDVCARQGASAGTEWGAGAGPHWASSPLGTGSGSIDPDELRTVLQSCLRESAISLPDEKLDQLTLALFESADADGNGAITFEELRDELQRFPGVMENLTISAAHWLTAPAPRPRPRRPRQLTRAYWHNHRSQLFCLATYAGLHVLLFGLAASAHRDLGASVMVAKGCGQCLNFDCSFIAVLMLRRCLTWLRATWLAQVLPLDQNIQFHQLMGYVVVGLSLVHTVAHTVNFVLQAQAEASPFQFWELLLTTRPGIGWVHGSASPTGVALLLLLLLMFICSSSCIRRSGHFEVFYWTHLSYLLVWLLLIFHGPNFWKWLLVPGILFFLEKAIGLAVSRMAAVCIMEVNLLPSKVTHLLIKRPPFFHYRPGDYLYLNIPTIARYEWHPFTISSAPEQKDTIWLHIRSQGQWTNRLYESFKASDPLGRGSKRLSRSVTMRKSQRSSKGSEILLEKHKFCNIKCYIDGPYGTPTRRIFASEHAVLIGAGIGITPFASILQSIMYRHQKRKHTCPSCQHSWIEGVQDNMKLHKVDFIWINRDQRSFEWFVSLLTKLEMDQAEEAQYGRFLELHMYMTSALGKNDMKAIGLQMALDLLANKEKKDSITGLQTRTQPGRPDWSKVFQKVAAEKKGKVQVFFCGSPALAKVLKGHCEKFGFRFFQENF
NADPH oxidase 2 (Homo sapiens), sequence (P04839 whole entry, looked up): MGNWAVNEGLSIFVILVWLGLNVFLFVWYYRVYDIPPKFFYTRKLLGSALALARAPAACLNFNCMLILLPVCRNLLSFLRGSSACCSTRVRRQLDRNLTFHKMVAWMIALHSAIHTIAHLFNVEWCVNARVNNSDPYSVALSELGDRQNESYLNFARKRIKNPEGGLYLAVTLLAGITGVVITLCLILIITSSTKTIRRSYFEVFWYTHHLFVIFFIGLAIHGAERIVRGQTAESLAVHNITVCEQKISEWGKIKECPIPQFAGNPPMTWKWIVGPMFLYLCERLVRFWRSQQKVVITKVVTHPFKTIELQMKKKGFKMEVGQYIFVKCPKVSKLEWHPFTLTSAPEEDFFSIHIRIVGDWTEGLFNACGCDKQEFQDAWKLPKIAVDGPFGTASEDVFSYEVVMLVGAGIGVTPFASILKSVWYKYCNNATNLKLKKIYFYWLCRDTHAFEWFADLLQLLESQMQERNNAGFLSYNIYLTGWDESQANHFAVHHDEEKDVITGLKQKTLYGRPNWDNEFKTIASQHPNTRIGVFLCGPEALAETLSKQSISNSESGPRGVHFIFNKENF
NADPH oxidase 4 (Homo sapiens), sequence (Q9NPH5 whole entry, looked up): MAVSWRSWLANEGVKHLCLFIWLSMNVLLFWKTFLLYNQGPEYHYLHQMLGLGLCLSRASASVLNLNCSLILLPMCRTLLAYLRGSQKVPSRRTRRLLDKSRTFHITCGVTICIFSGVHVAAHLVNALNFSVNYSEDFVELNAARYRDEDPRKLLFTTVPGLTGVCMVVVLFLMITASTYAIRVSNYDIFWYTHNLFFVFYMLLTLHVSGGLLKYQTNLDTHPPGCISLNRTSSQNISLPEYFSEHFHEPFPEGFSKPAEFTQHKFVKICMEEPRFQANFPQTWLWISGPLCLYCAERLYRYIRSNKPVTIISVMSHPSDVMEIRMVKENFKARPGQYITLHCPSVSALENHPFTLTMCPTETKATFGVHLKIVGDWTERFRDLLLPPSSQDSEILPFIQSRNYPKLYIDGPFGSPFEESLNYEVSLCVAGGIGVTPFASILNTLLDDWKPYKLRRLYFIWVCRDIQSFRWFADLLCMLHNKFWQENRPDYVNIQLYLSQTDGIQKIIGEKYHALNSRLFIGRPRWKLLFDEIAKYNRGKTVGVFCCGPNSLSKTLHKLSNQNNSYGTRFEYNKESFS

As for `[N-]=[N+]=Nc1ccccc1C[C@@]1(C(=O)NCCN2CCOCC2)N=C(c2ccc(OCCCO)cc2)O[C@@H]1c1ccccc1`, the z-score is 1.06 (inactive) in experiment [1]; 28.8 (active) in experiment [3]; 24.3 (active) in experiment [4]; 2.41 (inactive) in experiment [5]; 5.39 (inactive) in experiment [6]; 0.368 in experiment [7]. In addition, the z-score in experiment [8] was -0.57 (inactive); in [9], 1.25 (inactive); in experiment [10], 0.589; in experiment [11] it was 0.189; in experiment [12], -0.455; in [13] it was 0.357. For the same compound, the z-score was -0.511 in experiment [14]; -0.905 in experiment [15]; 2.55 in [16]; 0.248 (inactive) in experiment [17]; -0.293 in experiment [18]; -1.35 in experiment [19]. Also, in experiment [20], the z-score was -0.524 (inactive). The compound also gave a composite z-score in experiment [2] of 0.234.
With `COc1ccc(C(O)C2C=CC3C(=O)N(c4ccccc4)C(=O)C3N2Nc2ccc(C(C)C)cc2)cc1OCc1ccccc1` (stereo not given), the z-score in [1] is -3.31 (inactive); in experiment [3], 2.07 (inactive); in experiment [4], 1.62 (inactive); in experiment [5], -0.167 (inactive); in [6] it was 1.47 (inactive); in experiment [7], -0.951. In addition, the z-score in experiment [8] is 0.506 (inactive); in [9] it was -2.55 (inactive); in experiment [10] it was -1.22; in experiment [11], 0.997; in experiment [12] it was -1.42; in experiment [13] it was 0.915. Besides, the z-score was -0.737 in [14]; -0.63 in [15]; -0.318 in [16]; -0.116 (inactive) in experiment [17]; -0.427 in experiment [18]; -0.173 in experiment [19]. Also, the z-score in experiment [20] was -0.193 (inactive). In experiment [2], the composite z-score was determined as 0.129.
As for `C=C(CCCC)C(=O)CC[C@H](OC(=O)c1cccnc1)c1ccccc1OCCO`, the z-score was 0.853 (inactive) in experiment [1]; 16 (active) in experiment [3]; 1.6 (inactive) in experiment [4]; 0.232 (inactive) in experiment [5]; -0.674 (inactive) in experiment [6]; 1.28 in [7]. Moreover, the z-score was -1.2 (inactive) in experiment [8]; -0.324 (inactive) in experiment [9]; -2.33 in [10]; 0.414 in [11]; 1.54 in [12]; -0.664 in experiment [13]. Besides, the z-score in [14] was -3.22; in experiment [15] it was -1.65; in experiment [16], 0.663; in experiment [17], -0.916 (inactive); in experiment [18], -0.587; in experiment [19] it was -0.491. In addition, in experiment [20], the z-score is 1.1 (inactive). The compound further yielded a composite z-score in [2] of -0.012.
For `CN1C(=O)C2C=CC(C(O)C3=C[C@H]4C[C@@H](C3)C4(C)C)N(Nc3ccccc3)C2C1=O` (stereo not given in full), the z-score was -0.318 (inactive) in experiment [1]; 0.451 (inactive) in experiment [3]; 0.69 (inactive) in experiment [4]; -0.0209 (inactive) in [5]; 0.852 (inactive) in experiment [6]; -0.776 in [7]. Moreover, the z-score is -0.945 (inactive) in [8]; -3.91 (inactive) in experiment [9]; -2.99 in experiment [10]; -0.456 in [11]; -0.893 in experiment [12]; -0.0728 in experiment [13]. Besides, the z-score in experiment [14] was -2.52; in [15], -0.724; in experiment [16] it was -1.75; in experiment [17], -0.209 (inactive); in [18] it was -0.353; in experiment [19] it was -0.39. Besides, in [20], the z-score was 0.0383 (inactive). The compound further had a composite z-score in experiment [2] of 0.202.

(Values after PubChem BioAssay.)
